Assay outcomes deposited in PubChem by National Center for Advancing Translational Sciences (NCATS).
Shown are actives, neighbours in structure and some others; about 2.9% of the full set was active somewhere.
B2AR arrestin – recruits beta-arrestin to the human beta2-adrenergic receptor. P07550. beta-arrestin recruitment to beta2AR, cell-based reporter. Potency, µM (doses to about 46.1 µM), inactives show top-dose activation, usual class: activators. 330,000 tested, 0.02% active; active = well fitted activation curve with a large enough effect; inconclusive = small, poorly fitted or top-dose-only effect;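 note: potency is the fitted concentration of half-maximal effect; 0% = DMSO controls and full agonism = EC100 isoproterenol or metaproterenol; nearly all actives have a fitted effect of over 65% in size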
D3 antag – blocks the human D3 dopamine receptor; max response, negative = inhibition, %; P35462; D3R cells, DiscoveRx beta-arrestin luminescence, antagonist mode; stronger effect = lower value; AID 652054; 360,000 tested, 2.5% active; in the data active = max response below about -50%; inconclusive = no clear call, values can overlap the other calls; note: % is set by controls: 0 for no effect and ±100 for the full control effect
Target sequence (P35462 whole entry, looked up): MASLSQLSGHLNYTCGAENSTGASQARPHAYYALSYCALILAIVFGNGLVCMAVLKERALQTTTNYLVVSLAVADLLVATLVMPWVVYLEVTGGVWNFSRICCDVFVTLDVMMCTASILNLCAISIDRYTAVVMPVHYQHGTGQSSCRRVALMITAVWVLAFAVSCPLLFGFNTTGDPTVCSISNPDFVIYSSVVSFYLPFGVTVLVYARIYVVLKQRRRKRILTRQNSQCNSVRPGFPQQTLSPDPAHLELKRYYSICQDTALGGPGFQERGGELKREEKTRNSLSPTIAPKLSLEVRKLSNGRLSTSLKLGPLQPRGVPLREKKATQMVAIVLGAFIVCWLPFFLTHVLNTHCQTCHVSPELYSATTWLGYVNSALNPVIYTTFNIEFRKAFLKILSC
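Cells expressing the human receptor were seeded at 1500 cells/well, incubated overnight at 37 degrees C in 5% CO2, then exposed to library compounds with dopamine controls for 90 minutes at 37 degrees C before luminescent detection.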
TSHR antag – human thyrotropin receptor antagonism | P16473 | TSHR-expressing cells, TSH-stimulated cAMP HTRF, 2 h; stronger effect = lower value | AID 504810 | 330,000 tested, 0.2% active | activity change, negative = inhibition, % at 11.5 µM;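 active = activity change below a set negative limit, meaning inhibition stronger than a set level, cut at about -70% in these data; inconclusive = activity change between two set negative limits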; note: % is set by controls: 0 for no effect and ±100 for the full control effect
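Freshly harvested TSHR cells receive pin-tooled compound, then EC80 TSH at 4nM final. After 2 hours at 37 deg C, antibody in lysis buffer and cAMP-d2 are added; 30 minutes at ambient temperature precede the HTRF read.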
DRD3 agonist – activates the human D3 dopamine receptor | P35462 | D3R DiscoveRx beta-arrestin cells, luminescence, 90 min | max activation, % | 410,000 tested, 0.58% active | AID 652048; in the data active = max activation above about 30%; note: 0% is about no effect
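Cells at 1500/well, incubated overnight, then treated with pinned compounds (dopamine as control) for 90 min at 37 degrees C. DiscoveRx reagent added for 30 - 60 minutes at room temperature; luminescence read.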
* marks the source's active call; other numbers are inactive results; ? = inconclusive; / = no result shown; ! = not confirmed by another sample.

SMILES | B2AR arrestin | D3 antag | TSHR antag | DRD3 agonist
COCCNc1nc(NCCOc2ccccc2Cl)c2sc(-c3ccccc3)cc2n1 | / | 15 | / | 58*
O=[N+]([O-])c1ccc(Nc2ccccc2)c2nonc12 | 0% | -24 | -5 | -7
CNC(=S)Nc1cccc(-c2cnc3ccccc3n2)c1 | 0% | -74* | 3 | -12
CCOC(=O)C1=C(CN2CCC(C)CC2)NC(=O)NC1c1ccc(Cl)cc1 (stereo not given) | 0% | -86* | -1 | 2
CCN(C[C@H]1N[C@@](Cc2ccccc2)(C(=O)OC)[C@H]2C(=O)N(Cc3ccccc3)C(=O)[C@@H]12)C(=O)C1CCCCC1 | 0% | -57* | 16 | -26
CCc1ccc(S(=O)(=O)c2nnn3c2nc(N2CCOCC2)c2sccc23)cc1 | / | / | / | 8
COCCNC(=O)CCCn1c(=O)[nH]c2ccsc2c1=O | / | / | / | 6
OC1(c2ccccc2)CCN(Cc2ccccc2)CC1 | -1% | -80* | -8 | -17
CCCCCCn1cc(C(=O)O)c(=O)c2ccccc21 | 0% | -63* | -5 | 2
COc1cccc(/C=C/c2ccc3cccc(O)c3n2)c1OC | 4% | -160* | -7 | -20
COc1ccccc1Cc1c(-c2ccco2)nc2cc(C)c(Br)c(C)n12 | / | -107* | / | -16
COc1ccc(C(=O)NCCc2nc3cc([N+](=O)[O-])ccc3n2C)cc1 | 0% | -113* | 6 | -21
CCOc1cccc2c1OC1(C)CC2NC(=O)N1c1cccc(C(=O)NCc2ccccn2)c1 (stereo not given) | -1% | 13 | 12 | -9
NS(=O)(=O)c1cc(C(=O)NC2CCSc3ccccc32)ccc1Cl (stereo not given) | 0% | 6 | -5 | 5
CN1CCN(c2ccccc2NS(=O)(=O)c2ccc3c(c2)CCN3C(=O)C2CCC2)CC1 | / | -52* | / | -12
CCn1c(SCC(=O)N2CCCc3ccccc32)nnc1-c1c[nH]c2ccccc12 | 0% | -51* | -6 | -5
COc1ccc(OC)c(CNC(=O)c2ccc(Sc3ccc(Cl)cc3)c(NC(C)=O)c2)c1 | / | / | / | 7
Cn1ncc(Cl)c1C(=O)Nc1ccc(Cl)cn1 | 0% | -20 | -6 | -8
O=C(NC1CC2CCC(C1)N2Cc1ccccc1)c1cccc(F)c1 (stereo not given) | 0% | -117* | 1 | -4
CN1CCc2nc(SCCOc3ccccc3)c(C#N)cc2C1 | 0% | -58* | 1 | -29
COC(=O)c1ccc(NC(=O)c2nc(S(=O)(=O)Cc3cccc(C)c3)ncc2Cl)cc1 | 0% | -53* | ? | -28
O=C(Nc1ccccc1)N1CCN(C(=O)c2nsc3ccccc23)CC1 | / | / | / | -2
COc1ccc(-c2nc3nc(C)cc(Nc4ccc(C(C)=O)cc4)n3n2)cc1 | / | / | / | 4
C=CCN(c1ccc(C(=O)OC)cc1)S(=O)(=O)c1ccccc1 | 0% | -76* | -5 | 1
O=C1COc2cc(S(=O)(=O)CCC(=O)N3CCN(c4cccc(Cl)c4)CC3)c(Cl)cc2N1 | / | / | / | 4
SMILES | B2AR arrestin | D3 antag | TSHR antag | DRD3 agonist
Cc1ccc(S(=O)(=O)c2ncccc2N)cc1 | 0% | 0 | 6 | 0
CC(C)(C)c1cccc(Cn2nnc3ccccc32)c1O | 0% | -21 | -77* | -2
Cc1ccc2cc3cc(C(=O)NCCCN4CCCC4)oc3nc2c1 | 0% | -13 | 9 | -17
NC(=O)n1c(O)c(C(=O)c2cccs2)c2cc(Cl)ccc21 | / | / | / | -7
Cc1ccc(CN2CCC(c3nc4ccc(Cl)cc4[nH]3)CC2)cc1 | 1% | -93* | 34 | -37
Cc1ccc2nc(NC(=O)CSc3nccn3Cc3ccccc3)sc2c1 | / | / | / | -7
N#Cc1cn(CC(=O)N2CCc3ccccc3C2)c2ccccc12 | -1% | -53* | -7 | -10
CCOc1ccccc1N1CCN(C(=O)CCCN2C(=O)c3cccc4cccc(c34)C2=O)CC1 | 0% | 7 | -81* | 0
Cc1cc(C)cc(-n2ccn(CC(=O)c3ccc(F)cc3)c(=O)c2=O)c1 | / | / | / | 3
CC1CN(CCCCOc2ccc(C(C)C)cc2)CC(C)O1 (stereo not given) | 0% | -63* | 6 | -8
CCCc1[nH][nH]c(=O)c1C(c1ccccc1)C(C#N)C#N (stereo not given) | 0% | -55* | 1 | 1
Cc1ccc(-c2nnc(Nc3ccc(OCC(N)=O)cc3)c3ccccc23)cc1S(=O)(=O)N(C)C | / | / | / | 0
Cc1ccc2cc(CN(CCN3CCCC3)C(=O)Nc3ccccc3)c(=O)[nH]c2c1C | -2% | -67* | -2 | -11
Cc1nnc(NC(=O)c2cccc(S(=O)(=O)N3CC(c4ccccc4)CC3=O)c2)s1 (stereo not given) | 0% | 4 | 8 | 68*
Cc1ccc(C)c(NC(=S)NNC(=O)c2csc3c2CCC(C)C3)c1 (stereo not given) | 0% | -60* | -7 | -8
C#CCOCCOCCOCCNc1nc(N2CCN(C(=O)CCCCCCCCCCNC(=O)[C@H](CCCCN)n3cc(C[C@@H](C)CC)nn3)CC2)nc(N2CCN(C(=O)CCCCCCCCCCNC(=O)[C@H](CCCN=C(N)N)n3cc(C[C@@H](C)CC)nn3)CC2)n1 | 0% | -76* | -29 | -13
CCc1cc(S(=O)(=O)O)c2cc(C(C)C)cccc1-2 | / | / | / | -18
CCOC(=O)c1ccc(NC(=O)Cn2cc(C(=O)C3CC3)c3ccccc32)cc1 | / | / | / | -2
COc1ccc(S(=O)(=O)N2CCN(C3CC4CCC3C4)CC2)cc1 (stereo not given) | -1% | -16 | -7 | -19
O=C(c1cnc2sccn2c1=O)N1CCc2ccccc2C1 | 0% | -96* | / | -19
Cc1ccc(-n2nc(C(=O)O)nc2-c2ccccc2)cc1 | -3% | -51* | -1 | -8
CCOc1ccc(C(=O)CN2CCN(S(=O)(=O)c3ccc(Cl)cc3)CC2)cc1 | 0% | -57* | -5 | -8
CC(C)c1ccc(NC(=O)C(c2ccc3c(c2)OCO3)N2CCN(C(=O)c3ccco3)CC2)cc1 (stereo not given) | 0% | -22 | -4 | 1
O=c1cc(CO)oc(C(Nc2ccccn2)c2ccccc2F)c1O (stereo not given) | / | -51* | / | -5
CCOc1ccccc1N(CC)C(=O)c1cc2c(=O)[nH]c3ccc(C)cc3c2s1 | / | / | / | 2
SMILES | B2AR arrestin | D3 antag | TSHR antag | DRD3 agonist
Cc1cccc(-c2cnc(C(O)Cc3ccccc3)[nH]2)c1 (stereo not given) | / | -15 | / | -16
Cc1ccc(-n2nc(C(N)=O)nc2-c2ccccc2)cc1 | 0% | 18 | 3 | 3
Cc1ccc(S(=O)(=O)N2CCN(CC(=O)Nc3ccc(N4CCOCC4)cc3)CC2)cc1C | 0% | -93* | 10 | 2
Cc1ccc(-c2c[n+](CC(=O)Nc3nc(-c4ccccc4)cs3)c3n2CCC3)cc1 | 0% | 6 | -8 | -15
Cc1cc(=O)n2nc(N3CCC(C(=O)Nc4ccc(C(C)C)cc4)CC3)sc2n1 | / | / | / | 4
Cc1ccc(S/C=C\C(=O)c2ccccc2)cc1 | 0% | -53* | -21 | -28
